The values that follow come from PubChem BioAssay AID624040 (The Scripps Research Institute Molecular Screening Center, 2012).

The whole screen tested about 360,000 compounds, of which about 2,100 (0.58%) were called active. The list comes from a sample in which actives are over-represented; it also holds similar structures and randomly drawn compounds. Values without a mark were called inactive.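 How the source made its calls: active means inhibition above a per-plate cutoff, the mean of that plate's test compounds plus 3 SD (cut at about 27% in these data); inactive means the rest.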

This experiment deals with Muscarinic acetylcholine receptor M5 (Homo sapiens) (UniProt P08912). The experiment can be described thus: CHRM5 blockers of acetylcholine calcium response – CHO cells, Fluo-8 calcium fluorescence, primary screen (AID 624040).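 Further: 0% = acetylcholine EC80 with DMSO and 100% = DMSO without agonist.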 Conditions: CHO-hM5 cells, ACh EC80, at 3 µM, hits give high values.
Muscarinic acetylcholine receptor M5 (Homo sapiens), sequence (P08912 whole entry, looked up): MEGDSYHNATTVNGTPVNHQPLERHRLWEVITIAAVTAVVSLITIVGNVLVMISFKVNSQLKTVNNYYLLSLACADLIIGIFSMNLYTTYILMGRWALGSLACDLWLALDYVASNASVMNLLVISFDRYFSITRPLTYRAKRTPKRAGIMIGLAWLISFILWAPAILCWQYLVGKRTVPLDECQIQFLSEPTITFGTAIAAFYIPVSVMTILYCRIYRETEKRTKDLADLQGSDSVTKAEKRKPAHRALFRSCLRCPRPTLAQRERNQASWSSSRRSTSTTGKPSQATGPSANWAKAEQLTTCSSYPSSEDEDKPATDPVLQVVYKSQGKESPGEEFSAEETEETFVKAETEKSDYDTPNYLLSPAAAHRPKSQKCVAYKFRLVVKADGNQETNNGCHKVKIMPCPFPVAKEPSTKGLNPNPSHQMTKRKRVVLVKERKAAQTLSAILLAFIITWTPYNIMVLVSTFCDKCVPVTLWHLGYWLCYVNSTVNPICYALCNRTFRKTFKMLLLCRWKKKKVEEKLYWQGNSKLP
The inhibition is the relative decrease from the control value, in per cent. With `Cc1sc(NC(=O)C2C3CCC(O3)C2C(=O)O)c(C(=O)OC(C)C)c1-c1ccc(Cl)cc1` (stereo unspecified), the inhibition is -0.97%.

For `CC(C)NS(=O)(=O)c1ccc(OCC(=O)NC2CCCCCC2)cc1`, the inhibition is 1.3%.

In the case of `CCC(C)(C)NC(=O)CN(C(=O)C(=O)Nc1ccc2c(c1)OCCO2)C(C)(C)CC`, the inhibition was 1.43%.

For `NC(=O)C1(N2CCCCC2)CCN(C2CC(=O)N(Cc3ccc(N4CCCC4=O)cc3)C2=O)CC1` (stereo unspecified), the inhibition is -5.49%.

Regarding `CCCCN(C(=O)C(CCSC)N1C(=O)c2ccccc2C1=O)c1c(N)n(CCC)c(=O)[nH]c1=O` (stereo unspecified), the inhibition is -3.24%.

For the molecule `CCOC(=O)c1nc(-c2ccc3c(c2)OCO3)[nH]c1C`, the inhibition is 3.11%.

For `O=S(=O)(NCCCc1ccccc1)c1ccc(Br)cc1`, the inhibition is 6.97%.

In the case of `c1ccc2cc3[nH]c(CN4CCCCC4)nc3cc2c1`, the inhibition was 7.88%.

As for `CCN(CC)S(=O)(=O)c1ccc(N(C)Cc2ccc(C(F)(F)F)cc2)nc1`, the inhibition is 29% (active).

For the molecule `CC/C(=C\c1ccc(Cl)cc1)c1ccncc1`, the inhibition is 4.13%.

Regarding `COc1ccc(NC(=O)CN2C(=O)CSc3ccc(S(=O)(=O)N4CCC(C)CC4)cc32)cc1`, the inhibition is -4.66%.

Turning to `CC(NC(=O)C(=O)Nc1nccs1)c1ccccc1` (stereo unspecified), the inhibition was 30.9% (active).

Take `Cc1ccc(C(C(=O)NCc2ccco2)N(CC2CCCO2)C(=O)Cn2nnc3ccccc32)cc1` (stereo unspecified): the inhibition is -3.06%.

For the molecule `CCc1noc(C)c1C(=O)Oc1ccc(N(C)S(=O)(=O)c2ccc(C)c(C)c2)cc1`, the inhibition is 11.9%.

`Cc1ccc(C)n1-c1ccncc1`: the inhibition is 2.29%.

`CN(CC#CCC(c1ccccc1)c1ccccc1)C(C)(C)C`: the inhibition is 56.4% (active).

Turning to `COc1cc(C(=O)N2CCOC23CCN(Cc2ccccc2)CC3)cc(OC)c1OC`, the inhibition was 4.88%.

Take `CCOC(=O)c1ccc(N=C2SC(C(=O)NC)CC(=O)N2CCc2ccccc2)cc1` (stereo unspecified): the inhibition is 3.02%.

`O=C1C2C3C=CC(C3)C2C(=O)N1c1ccc(-c2nc3ccccc3c(=O)o2)cc1` (stereo unspecified): the inhibition is -6.13%.

In the case of `O=C(c1ccc(F)cc1)N1CCC(C(=O)N2CCN(S(=O)(=O)c3ccccc3Br)CC2)CC1`, the inhibition is 4.21%.

Turning to `Cc1ccc(C(=O)N/C(=C/c2ccco2)C(=O)NCCc2c[nH]c3ccccc23)cc1C`, the inhibition was 0.84%.

With `Nc1c(Cl)cc(-c2csc(N3CCCC3c3nc4cc(Cl)c(Cl)cc4n3CCOCCO)n2)cc1Cl` (stereo unspecified), the inhibition was 15.2%.

As to `CCN1CCC2(CC1)N=C(c1ccc(F)cc1)C(=S)N2C(=O)c1ccc(C)cc1`, the inhibition was 69.5% (active).

With `CC(=O)N1CCN(Cc2cc(=O)oc3cc(C)ccc23)CC1`, the inhibition was -1.45%.

For `CCCCN1C(N)=NC[C@@H]1CC1CCCCC1`, the inhibition is 0.65%.

With `Cc1ccc(NC(=O)c2ccc(Oc3ncccn3)cc2)cc1`, the inhibition is 9.93%.

Turning to `COc1cccc(/C=C2\SC(=N)N(c3ccc(F)cc3)C2=O)c1`, the inhibition is 11%.

Turning to `CCCCCCCCCCOC(=O)Cn1c(COc2cccc(OC)c2)[n+](C)c2ccccc21`, the inhibition was 31% (active).

As to `CCCCN(C)Cc1c(C)[nH]c2ccc(Cl)cc2c1=O`, the inhibition was -2.11%.

As for `Cc1ccc(C)c2[nH]c(=O)c(CCNC(=O)c3cccs3)cc12`, the inhibition was 2.31%.

Take `C#CCO[C@@H]1C[C@H](n2cnc3c(=O)[nH]c(NC(=O)C(C)C)nc32)O[C@@H]1CO`: the inhibition was 9.77%.

In the case of `CN1CCN(S(=O)(=O)c2cccc(C(=O)N3CCc4ccccc43)c2)CC1`, the inhibition is 5.4%.

With `CN1CCN(C(=O)N2c3ccccc3CCc3ccccc32)CC1`, the inhibition is 98.8% (active).

For the molecule `N#Cc1c(NC(=O)c2ccc(N3CCOCC3)c([N+](=O)[O-])c2)sc2c1CCCC2`, the inhibition is 2.95%.

With `CCOCCn1[nH]c2ccccc2c1=O`, the inhibition is 3.03%.

For the molecule `CN(C)Cc1ccccc1C1(O)c2ccccc2CSc2ccccc21` (stereo unspecified), the inhibition was 18.8%.

With `CN(CC(=O)Nc1cccc(F)c1)C(=O)C1=COCCO1`, the inhibition is 11.4%.

In the case of `CCCNC(=O)N1CCN(C(=O)NCCC)CC1`, the inhibition is 8.13%.

For the molecule `S=C(NCCCc1ccccc1)Nc1ccc(Br)cc1`, the inhibition was 27.8% (active).

Regarding `CC1OC2C(OC1C)N(S(C)(=O)=O)CCN2S(C)(=O)=O` (stereo unspecified), the inhibition is -2.68%.

On to `CCOc1cc(C(=O)Nc2ccc(S(=O)(=O)Nc3cnc4ccccc4n3)cc2)cc(OCC)c1OCC`, for which the inhibition is 0.97%.

On to `CC(=O)OCCC(C)C`, for which the inhibition is 6.5%.

Turning to `CCN(CC)c1ccc(NC(=O)CN2CCN(c3ccccn3)CC2)cc1`, the inhibition is 1.09%.

As for `O=C(NC(=S)Nc1ccc(Cl)cc1Cl)C1CC1`, the inhibition was 6.51%.

In the case of `CC(=O)OC(C)C[N+](C)(C)C` (stereo unspecified), the inhibition was 95.7% (active).

For `Cc1ccccc1CSc1nnc(-c2ccccn2)n1N`, the inhibition is -0.16%.

On to `CCOc1ccc(OCc2ccc(C(=O)N(C)c3ccccc3)o2)cc1`, for which the inhibition was 8.29%.

On to `CC(C)CC(=O)NC(=S)NNC(=O)c1cccc([N+](=O)[O-])c1`, for which the inhibition is 32.7% (active).

Take `OC(COc1ccc2ccccc2c1)Cn1cncn1` (stereo unspecified): the inhibition is -0.83%.

As for `COc1ccc(OCCNS(=O)(=O)Cc2ccccc2)cc1`, the inhibition is 4.63%.

Regarding `CC(=O)Nc1cccc(-c2ccnc3c2CC(C)(C(=O)NCc2ccccc2)O3)c1` (stereo unspecified), the inhibition is -11.6%.

For `CC1C(=O)NC(=O)C1c1ccccc1` (stereo unspecified), the inhibition is 5.64%.

As to `CCN(CC)CCOC(=O)c1ccc(NC(=O)CNC(=O)c2ccccc2)cc1`, the inhibition is 10.2%.

Regarding `Cc1cc(NS(=O)(=O)c2ccc(NC(=O)c3cccc(OC(F)F)c3)cc2)nc(C)n1`, the inhibition is -2.8%.

As for `N#Cc1ccc(OCCN2C(=O)NC3(CCSC3)C2=O)cc1` (stereo unspecified), the inhibition was -5.81%.

Regarding `O=C(Nc1cccc(Cl)c1)Nc1ccccc1NS(=O)(=O)c1cccs1`, the inhibition was 30.1% (active).

In the case of `CCOC(=O)c1cccnc1NC(=O)c1ccncc1`, the inhibition is 4.86%.

Regarding `Cc1cccc(N(Cc2ccccc2)C(=O)c2cc(S(=O)(=O)N3CCOCC3)ccc2F)c1`, the inhibition is 1.23%.

For `CN(Cc1cccnc1)C(=O)c1cc(COc2ccc3ncccc3c2)on1`, the inhibition is 42.6% (active).

`O=C(COC(=O)c1cc(-c2cccs2)nn1-c1ccccc1)Nc1cc([N+](=O)[O-])ccc1Cl`: the inhibition is 1.74%.

Consider `CCOc1ccc(CN(Cc2ccco2)S(=O)(=O)c2ccc(-n3cnnn3)c(OC)c2)cc1`, for which the inhibition is 4.28%.

With `c1ccc2c(c1)OCC(CNc1ncnc3nc[nH]c13)O2` (stereo unspecified), the inhibition is 46.2% (active).

`COc1ccccc1C(CNC(=O)c1ccc(C)c(S(=O)(=O)N2CCCCC2)c1)N(C)C` (stereo unspecified): the inhibition is 98.7% (active).

Regarding `CC(C)C[C@H](NC(=O)N1CCn2c1nc1ccccc12)C(=O)NC1CC1`, the inhibition is 0.78%.

As to `CC(C)c1ccc(/C=C2\NC(=O)NC2=O)cc1`, the inhibition is -18.6%.

As to `CCOC(=O)C1=NN(c2ccc(Cl)cc2)/C(=C/C2=NCCc3cc(OC)c(OC)cc32)S1`, the inhibition was -2.43%.

Take `CC(=O)Nc1ccc(NC(=O)C(C)OC(=O)C2CC(=O)N(CCc3ccccc3)C2)cc1` (stereo unspecified): the inhibition was 7.46%.

Consider `O=[N+]([O-])c1c(NCCO)cc(Sc2nc3ccccc3s2)c2nonc12`, for which the inhibition is 29.2% (active).

In the case of `COCCn1nnnc1C(c1ccccc1Cl)N1CCN(c2ccccc2OC)CC1` (stereo unspecified), the inhibition was -11.5%.

Consider `C=CCCN(Cc1ccccc1)S(=O)(=O)c1ccccc1Br`, for which the inhibition is 13.3%.

Consider `COc1cccc(OC)c1C(=O)Nc1c(C(=O)N2CCN(c3ccccn3)CC2)oc2ccccc12`, for which the inhibition was 9.59%.

For `O=C(Nc1ccc(OC(F)(F)F)cc1)c1ccc2c(c1)no[n+]2[O-]`, the inhibition was 28.2% (active).

Consider `Cc1ccc2cc(CCNC(=O)c3ccc4c(c3)OCO4)c(=O)[nH]c2c1`, for which the inhibition was -4.27%.

Consider `CN(C)CCOC(=O)C(c1ccccc1)C1(O)CCCC1` (stereo unspecified), for which the inhibition was 98.1% (active).

In the case of `CCN1CCN(c2ccc([N+](=O)[O-])cc2C(=O)c2ccc(Cl)cc2)CC1`, the inhibition was 78.8% (active).

`COc1ccc(C(C(=O)NCC2CCCO2)N(C(=O)Cn2nnc3ccccc32)c2ccc(NC(C)=O)cc2)cc1OC` (stereo unspecified): the inhibition is -5.21%.

For the molecule `C#Cc1ccc([C@@H]2C=C(C(=O)O)O[C@H](OCCCCO)C2)cc1`, the inhibition is 13.8%.

Regarding `Cc1ccc(S(=O)(=O)N2CCC(N3CCCCCC3)CC2)cc1`, the inhibition was 6.92%.

As to `Cn1c(CCCOc2ccc(Cl)cc2Cl)n[nH]c1=S`, the inhibition was 6.7%.

On to `COc1ccc(CCNc2cc(C)nc3c(-c4ccc(Cl)cc4)c(C)nn23)cc1OC`, for which the inhibition was 0.85%.

For the molecule `COCCNC(=O)C1(C)CCCN(Cc2cccc(F)c2)C1` (stereo unspecified), the inhibition was 4.07%.

Take `CN(c1ccccc1)S(=O)(=O)c1cccc(C(=O)NNC(=O)c2ccncc2)c1`: the inhibition is 1.22%.

In the case of `CCOc1ccc(C(=O)Nc2ccc(S(=O)(=O)Nc3cc(C)on3)cc2)cc1`, the inhibition was 7.9%.

Take `CC(C)OCCCNc1ncnc2c1[nH]c1ccc(F)cc12`: the inhibition is 36.1% (active).

For the molecule `CC1CC(NC(=O)/C(C#N)=C/c2ccc[nH]2)CC(C)(C)C1` (stereo unspecified), the inhibition is 1.56%.

Take `COc1cc(C(CCN2CCN(c3ccccc3)CC2)c2c(OC)cc(OC)c3ccc(=O)oc23)cc(OC)c1OC` (stereo unspecified): the inhibition was 17%.

As for `CCCCCc1c(Cc2ccccc2)ncn1CCc1ccccc1OC`, the inhibition was 30.2% (active).

As to `Cc1cccc(C(=O)NCC(=O)OCC(=O)N(C)CC(=O)Nc2ccccc2Cl)c1`, the inhibition was 9.75%.

`Cc1ccc(C23CC4CC(CC(C(=O)NCC(=O)O)(C4)C2)C3)cc1`: the inhibition was 6.84%.

On to `CN/C(=C\[N+](=O)[O-])NCCSCc1csc(CN(C)C)n1`, for which the inhibition is 4.23%.

`COc1ccc(C(c2nnnn2C2CCCCC2)N2CCN(c3ccccc3F)CC2)cc1` (stereo unspecified): the inhibition was -15.7%.
